Compound activity from PubChem.
Rows were chosen to be rich in hits. Some 19% of all compounds tested hit in one or more screens of this group.
SARS PLP yeast – qHTS of Yeast-based Assay for SARS-CoV PLP; S. cerevisiae expressing SARS-CoV PLpro, growth rescue; Potency, µM (titrated, usually from 32.9 µM), without a hit: at the highest dose activity, positive = growth rescue, usual class: activators; 330,000 tested, 0.19% active; calls by dose curve; note: potency is the fitted concentration of half-maximal effect; 0% is about no effect; nearly all actives have a fitted effect of over 55% in size
Pf growth 96h – Primary qHTS for delayed death inhibitors of the malarial parasite plastid, 96 hour incubation | P. falciparum luciferase reporter growth, 96 h | 320,000 tested, 6.9% active | AID 504834, 2011 | Potency, µM (top dose mostly 28.7 µM), inactives show at the highest dose activity change, negative = inhibition, usual class: inhibitors; note: potency is the fitted concentration of half-maximal effect; % is set by controls: 0 for no effect and ±100 for the full control effect
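Luminescence readout: decreased luciferase signal marks inhibited growth of reporter-expressing P. falciparum in infected red cells (2% hematocrit, 0.05% parasitemia final), exposed to compound two generations (96 h, 37 C, 5% CO2).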
Pf growth 48h – Primary qHTS for delayed death inhibitors of the malarial parasite plastid, 48 hour incubation. P. falciparum luciferase growth in erythrocytes, 48 h. Potency, µM (highest dose often 28.7 µM), for inactives: top-dose activity change, negative = inhibition, most hits filed as inhibitors. 310,000 tested, 5.9% active; note: potency is the fitted concentration of half-maximal effect; % is set by controls: 0 for no effect and ±100 for the full control effect
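Parasite viability was followed by luminescence of a genomically integrated firefly luciferase. Cultures held 0.1% parasitemia at 2% hematocrit (final), incubated under 5% CO2 at 37 C.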
CHX counter – Cycloheximide Counterscreen for Small Molecule Inhibitors of Shiga Toxin. cell reporter, cycloheximide protein synthesis inhibition counterscreen. max response, %. 300,000 tested, 12% active; in the data active = max response mostly above about 13%, no sharp cut-off; inactive = mostly below about 14%; note: read at 38.3 µM for the half of the compounds with a filed dose; 0% is about no effect
AMA1 RON2 block – qHTS for Inhibitors of AMA1-RON; Towards Development of Antimalarial Drug Lead: Primary Screen; AlphaScreen AMA1-biotinylated RON2 peptide binding; Potency, µM (highest dose often 58.2 µM), without a hit: at the highest dose activity change, negative = inhibition, actives largely listed as inhibitors; 360,000 tested, 0.2% active; AID 720542, 2013;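 note: potency is the fitted concentration of half-maximal effect; 0% = vehicle wells and -100% = peptide control; nearly all actives have a fitted effect of over 45% in size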
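AMA1 (3D7) with his tag at 25 nM final met compounds first, then biotinylated RON2 peptide at 25 nM; detection used donor plus acceptor beads, 10 µg/mL apiece, read by AlphaScreen after 30 min at room temperature.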
Shiga toxin inh – A qHTS for Small Molecule Inhibitors of Shiga Toxin; Vero cells, Shiga toxin protein synthesis inhibition reporter; inhibition, % at 38.7 µM; 290,000 tested, 9.2% active; in the data active = inhibition mostly above about 28%, no sharp cut-off; inactive = mostly below about 43%; note: 0% is about no effect
* = called active by the depositor; [ ] = remark or other dose. Unless noted, calls come from the whole dose curve; as a rule, active = well fitted curve in the direction sought with a large enough effect; inconclusive = small, poorly fitted or top-dose-only effect, or another doubt; inactive = no such curve, though single readings can be large; an effect the other way counts as inactive or inconclusive.

For COc1ccc(C(=O)/C=C/c2ccc(OC)c(CN3CCOCC3)c2)cc1 the results were SARS PLP yeast 22.9%, Pf growth 96h 24.7%, Pf growth 48h -0.6%, CHX counter 12.1, AMA1 RON2 block -26.7% and Shiga toxin inh -5.2.
For CC(=O)NC1C(=O)N(C)c2ccc(Br)cc21 (stereo not drawn) the results were SARS PLP yeast 29.3%, Pf growth 96h 15.3%, Pf growth 48h inconclusive, CHX counter -0.6, AMA1 RON2 block 9.7% and Shiga toxin inh -8.9.
Screening COc1ccc(NS(=O)(=O)c2cc(C(=O)N3CCN(C(C)=O)CC3)ccc2Cl)cc1 returned SARS PLP yeast 3.0%, Pf growth 96h inconclusive, Pf growth 48h 12.6%, CHX counter 2.6, AMA1 RON2 block -7.0% and Shiga toxin inh -7.9.
Clc1ccccc1CSc1nnc(-c2ccncc2)o1 was read as SARS PLP yeast -6.5%, Pf growth 96h 0.0%, Pf growth 48h 34.8%, CHX counter 47.0*, AMA1 RON2 block 3.4% and Shiga toxin inh 53.7*.
Nc1c(C(=O)CCC(=O)O)oc2ccc(Cl)cc12 was read as SARS PLP yeast 9.2%, Pf growth 96h 1.4%, CHX counter 0.6, AMA1 RON2 block 10.9% and Shiga toxin inh 4.5.
`COc1ccc(CCNC(=O)CSc2nn(-c3ccccc3)c(=S)s2)cc1` gave SARS PLP yeast 5.9%, Pf growth 96h -5.6%, Pf growth 48h -8.6%, CHX counter -5.4, AMA1 RON2 block -11.0% and Shiga toxin inh -2.6.
`COc1ccc(OC)c(-n2c(-c3cccc(O)c3)n[nH]c2=S)c1` gave SARS PLP yeast -2.1%, Pf growth 96h -4.6%, Pf growth 48h 0.738µM*, CHX counter 0.3, AMA1 RON2 block 28.5% and Shiga toxin inh -10.4.
O=C(Nc1c2c(nn1-c1ccc(F)cc1)CS(=O)(=O)C2)c1ccc2c(c1)OCO2 was read as SARS PLP yeast -1.6%, Pf growth 96h inconclusive, Pf growth 48h 62.6%, CHX counter -2.4, AMA1 RON2 block 9.0% and Shiga toxin inh -7.2.
CC(C)[C@H](NC(=O)[C@@H]1Cc2ccccc2CN1C(=O)OC(C)(C)C)C(=O)NCc1ccco1 was read as SARS PLP yeast -1.0%, Pf growth 96h inconclusive, Pf growth 48h inconclusive, CHX counter -2.7, AMA1 RON2 block 1.5% and Shiga toxin inh 11.9.
COc1cc(C(=O)N=c2sc3c(C)ccc(OC)c3n2C)cc(OC)c1OC was read as SARS PLP yeast -3.9%, Pf growth 96h inconclusive, Pf growth 48h -14.1%, CHX counter 13.0, AMA1 RON2 block -9.0% and Shiga toxin inh 39.1.
Screening NC(=O)[C@H]1CC2(CC(c3cccc(NC(=O)COc4ccc(Cl)cc4)c3)=NO2)CN1C(=O)c1ccc(Cl)cc1 (stereo partly drawn) returned SARS PLP yeast 3.3%, Pf growth 96h inconclusive, Pf growth 48h 13.1µM*, CHX counter 7.3, AMA1 RON2 block 20.4% and Shiga toxin inh 15.8.
O=C(C[n+]1ccccc1)Nc1ccccc1C(F)(F)F was read as SARS PLP yeast -3.4%, Pf growth 96h inconclusive, Pf growth 48h 5.8%, CHX counter 8.7, AMA1 RON2 block 11.4% and Shiga toxin inh -5.9.
Screening CC(C)(C)OC(=O)N1CCCC1C(=O)NC(Cc1ccccc1)C(=O)O (stereo not drawn) returned SARS PLP yeast 0.3%, Pf growth 96h 453.0%, Pf growth 48h -14.4%, CHX counter 1.5, AMA1 RON2 block -4.0% and Shiga toxin inh 28.5.
Screening O=C(NCC(c1ccco1)N1CCCCC1)c1cccc(S(=O)(=O)Nc2ccc(F)cc2)c1 (stereo not drawn) returned SARS PLP yeast -0.7%, Pf growth 96h inconclusive, Pf growth 48h 10.4µM* and AMA1 RON2 block 12.8%.
Screening Cc1c(Cl)cnc(NC(=O)COC(=O)c2cccc(S(=O)(=O)N3c4ccccc4CC3C)c2)c1Cl (stereo not drawn) returned SARS PLP yeast 9.4%, Pf growth 96h 4.9%, Pf growth 48h 1.9%, CHX counter 2.0, AMA1 RON2 block 0.0% and Shiga toxin inh -6.5.
Screening O=C(O)CCNC(=O)/C(=C/C=C/c1ccccc1)NC(=O)c1ccccc1 returned SARS PLP yeast -0.4%, Pf growth 96h -11.1%, Pf growth 48h 17.1%, CHX counter -2.2, AMA1 RON2 block -0.9% and Shiga toxin inh -8.6.
For O=C(CN1C(=O)CC(c2ccccc2)S(=O)(=O)c2ccccc21)N1CCOCC1 (stereo not drawn) the results were SARS PLP yeast 0.9%, Pf growth 96h -9.8%, Pf growth 48h 10.4%, CHX counter -3.1 and Shiga toxin inh 13.6.
Cc1onc(-c2ccccc2Cl)c1-c1nc(-c2ccncc2)no1 was read as SARS PLP yeast -23.4%, Pf growth 96h 11.7µM*, CHX counter -2.7, AMA1 RON2 block 0.0% and Shiga toxin inh 6.2.
For CCOc1ccccc1NC(=O)Nc1ccsc1C(=O)OC the results were SARS PLP yeast -16.2%, Pf growth 96h inconclusive, Pf growth 48h 105.4%, CHX counter 22.1*, AMA1 RON2 block -9.3% and Shiga toxin inh 36.5*.
C=CCOC(=O)/C(=C\C=C\c1ccccc1)NC(=O)c1ccccc1 was read as SARS PLP yeast 14.3%, Pf growth 96h inconclusive, Pf growth 48h 14.7%, CHX counter 17.9*, AMA1 RON2 block -1.6% and Shiga toxin inh 22.4.
Clc1ccccc1/C=C/c1nc(-c2cccnc2)no1 was read as SARS PLP yeast 0.3%, Pf growth 96h 136.7%, Pf growth 48h 58.2%, CHX counter 40.6*, AMA1 RON2 block -9.5% and Shiga toxin inh 97.9*.
For O=C(OCC(=O)c1ccccc1Br)c1ccccn1 the results were SARS PLP yeast -6.4%, Pf growth 96h 8.28µM*, Pf growth 48h 20.1%, CHX counter -0.7, AMA1 RON2 block inconclusive and Shiga toxin inh 4.1.
For COCCN1CCN(C(=O)c2cc(COc3ccc(F)c(F)c3)on2)CC1 the results were SARS PLP yeast 0.6%, Pf growth 96h inconclusive, Pf growth 48h 13.8%, CHX counter 26.9*, AMA1 RON2 block -7.0% and Shiga toxin inh 25.8.
Screening CN1C(C(=O)NCc2cccc(Br)c2)CC2Cn3c(nc4cc5ccccc5cc43)C21 (stereo not drawn) returned SARS PLP yeast 1.0%, Pf growth 96h 23.6%, Pf growth 48h 22.2%, CHX counter 2.0, AMA1 RON2 block -4.9% and Shiga toxin inh -2.0.
For COc1ccc(-c2nc3c(Br)c(N)c(Br)cc3o2)cc1 the results were SARS PLP yeast 3.6%, Pf growth 96h inconclusive, Pf growth 48h 2.33µM*, CHX counter 9.5, AMA1 RON2 block 5.3% and Shiga toxin inh 19.1.
Cc1cc(C)cc(NC(=O)CSc2nccn2Cc2ccco2)c1 was read as SARS PLP yeast inconclusive, Pf growth 96h 3.5%, Pf growth 48h 20.3%, CHX counter 21.9*, AMA1 RON2 block -4.4% and Shiga toxin inh 45.1.
Cc1cccc(-c2nc3ccc(C(=O)N4CCC5(CC4)OCCO5)cc3nc2-c2cccc(C)c2)c1 was read as SARS PLP yeast -3.2%, Pf growth 96h inconclusive, Pf growth 48h 10.4µM*, CHX counter 3.0, AMA1 RON2 block -6.3% and Shiga toxin inh -2.1.
